Compounds with a hit are over-represented: about 3.9% of the library has one in this group of screens.
Vc quorum ag: inducers of Vibrio cholerae quorum light production without autoinducers, primary screen, BH1578 luxS cqsA deficient, single point; V. cholerae BH1578 lux reporter, luminescence, 6 h; activation, % at 18.7 µM; 350,000 compounds, 0.16% hits; AID 588436, 2011; in the data active means activation mostly above about 9.7%, no sharp cut-off
Mtb FBA inh: Mtb FBA enzyme inhibitors, primary screen, biochemical, fluorescence, strain H37Rv; Fructose-bisphosphate aldolase (Mycobacterium tuberculosis (strain ATCC 25618 / H37Rv)), …; purified M. tuberculosis FBA, fluorescence read-out; inhibition, % at 1 µM; 360,000 compounds, 2.3% hits; AID 588726, 2011; in the data active means inhibition above about 27%
Target sequence (P9WQA3 whole entry, looked up): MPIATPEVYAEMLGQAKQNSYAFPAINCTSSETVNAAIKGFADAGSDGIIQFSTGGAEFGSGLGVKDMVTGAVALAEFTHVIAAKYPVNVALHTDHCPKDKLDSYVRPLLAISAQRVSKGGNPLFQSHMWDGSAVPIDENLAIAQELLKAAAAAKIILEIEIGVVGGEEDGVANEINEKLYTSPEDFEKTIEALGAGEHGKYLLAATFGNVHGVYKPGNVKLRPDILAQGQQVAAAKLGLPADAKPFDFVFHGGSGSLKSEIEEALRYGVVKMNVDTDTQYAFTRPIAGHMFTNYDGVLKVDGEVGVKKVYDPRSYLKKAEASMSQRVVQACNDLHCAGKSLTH
GDH-TPI counter: GDH-TPI coupling enzyme inhibitors, primary screen, artefact control for M. tuberculosis FBA inhibitor project, biochemical, absorbance, full deck; GDH-TPI coupled enzyme counterscreen, NADH absorbance; inhibition, % at 4.8 µM; 360,000 compounds, 1.2% hits; AID 588335, 2011
CCHFV vOTU inh: CCHFV vOTU protease inhibitors, primary screen, biochemical, Pep-AMC substrate, fluorescence | 370,000 compounds, 0.55% hits | inhibition, % at 11.5 µM | AID 651958, 2012
Large screens that a line does not name were inactive. Unless noted, no stated cut-off is given here; in the data, active means inhibition above about 30%; inactive means the rest.

O=S(=O)(Nc1ccc(N2CCOCC2)cc1)c1cccs1	none
COc1ccc(NC(=O)Nc2c[nH]c(=O)[nH]c2=O)cc1	none
CCCNc1nc2nc3ccccn3c(=O)c2cc1C(=O)NCCN1CCOCC1	Mtb FBA inh 155.2
Cc1cc(OCC(=O)N[C@H](C(=O)O)c2ccccc2)c2c3c(c(=O)oc2c1)CCC3	Mtb FBA inh 114.4
COc1cccc(C2=NN(C(C)=O)C(c3cccs3)C2)c1 (centres undefined)	none
CNc1ccccc1C(=O)OC	none
O=S(=O)(c1ccc(NC(=S)N/N=C/c2cccc(Oc3ccccc3)c2)cc1)N1CCOCC1	none
COc1cc(/C=C2\COC/C(=C\c3ccc(O)c(OC)c3)C2=O)ccc1O	none
COc1ccc(-c2cc(=O)c3cc(OC)ccc3o2)cc1	none
Cn1c(O)c(/C=N/c2ccccn2)c(=O)n(C)c1=O	GDH-TPI counter 33
O=C(COC(=O)c1ccc(S(=O)(=O)NCc2ccco2)cc1)Nc1ccc(OC(F)F)cc1	none
COc1ccc(/C=N/N(CCC(=O)NC(C)(C)C)C2=NS(=O)(=O)c3ccccc32)cc1	GDH-TPI counter 47.0
COc1ccc(OC)c(-n2c(SCC(=O)NCC3CCCO3)nc3ccccc3c2=O)c1 (centres undefined)	none
COc1ccc(N(C)C(=O)c2ccc3c(c2)nnn3C)cc1	none
CC(=O)c1cccc(-c2ccnc3c2CC(C(=O)NCc2ccncc2)O3)c1 (centres undefined)	none
COc1cccc(-n2ccnc2SCC(=O)NCc2ccccc2)c1	Vc quorum ag 25.0
COC(=O)c1ccc(-c2cc(C(=O)O)c3cc4c(cc3n2)OCCO4)cc1	Mtb FBA inh active
O=C(NCc1ccco1)C(=O)NCC1OCCN1S(=O)(=O)c1ccccc1 (centres undefined)	none
N#C/C(=C/c1ccccc1)C(=O)NCc1ccccc1	none
O=C(CCCSc1nc(-c2ccco2)cc(C(F)(F)F)n1)NCC1CCCO1 (centres undefined)	GDH-TPI counter 33
O=C(Cc1ccccc1)NNC(=O)c1ccccc1C(=O)O	none
Cc1cccc(C(=O)N/N=C/c2ccc[nH]2)c1	none
Cn1c(CNC(=O)CCNC(=O)c2cccc(Cl)c2)cc(=O)n(C)c1=O	none
Cc1ccc(S(=O)(=O)NC(C)CCc2ccccc2)cc1 (centres undefined)	CCHFV vOTU inh 31.3
CC(C)OC(=O)CSc1nnc(-c2ccc(Cl)cc2)n1N	none
Fc1cc2nc(-c3ccncc3)[nH]c2cc1F	Mtb FBA inh 127.2
CC1(C(=O)NS(=O)(=O)C2CC2)CCCN(C(=O)c2ccc3c(c2)OCO3)C1 (centres undefined)	none
CCOC(=O)c1ccc(NC(=S)P(=O)(c2ccccc2)c2ccccc2)cc1	none
O=P(O)(O)c1cc(-c2ccccc2)oc1-c1ccccc1	Mtb FBA inh 163.7, GDH-TPI counter 37.4
CN(C)S(=O)(=O)c1cccc(NC(=O)c2c[nH]c3ccccc23)c1	Mtb FBA inh 78
N#Cc1ccc(/C=N/NC(=S)Nc2ccc(S(=O)(=O)N3CCOCC3)cc2)cc1	GDH-TPI counter 40
CN(C)/C=C/C(=O)c1nnn(C2CCCCC2)c1NC1CCCCC1	GDH-TPI counter 39
CCn1c(N)c(C(=O)NC2CCCCC2)sc1=S	GDH-TPI counter 43.3
O=c1[nH]c(/C=C/c2ccc(Br)cc2)nc2ccccc12	none
Cc1cccc(N(CC(=O)NCCC2=CCCCC2)S(C)(=O)=O)c1C	none
O=c1ccc2cc(OC3O[C@H](CO)[C@@H](O)[C@H](O)[C@H]3O)c(O)cc2o1 (some centres undefined)	none (no result: Mtb FBA inh)
Cc1onc(-c2ccccc2)c1C(=O)Nc1nnc(C(C)C)s1	none
CCCCn1c(N)c(N(CCC(C)C)C(=O)C2CC(=O)N(c3cccc(SC)c3)C2)c(=O)[nH]c1=O (centres undefined)	none
CC(=O)Nc1sc2c(c1-c1nc3ccccc3s1)CCN(C(C)C)C2	GDH-TPI counter 32.7 (no result: CCHFV vOTU inh)
Cc1cccc(C)c1NC(=O)CSc1nc(-c2ccco2)cc(C(F)(F)F)n1	GDH-TPI counter 33
CC(C)NC(=O)c1ccc(COc2ccc(C(C)(C)C)cc2)o1	none
CC(=O)C1=C(O)C(=O)N(Cc2ccccc2)C1c1ccc(N(C)C)cc1 (centres undefined)	none
CC(C)C1Oc2cc3oc(=O)ccc3cc2C1=O (centres undefined)	Mtb FBA inh 115.1
COc1ccc(C(=O)Nc2c(N)nc(SCC(=O)N3CCC(C)CC3)[nH]c2=O)cc1	none
O=C(N/N=C/c1cc([N+](=O)[O-])ccc1O)c1c[nH]c2ccccc12	GDH-TPI counter 39
COc1ccc(NC(=O)c2cc3ccccc3o/c2=N\NS(=O)(=O)c2ccc(C)cc2)cc1	none
CCOC(=O)c1cc(C)[nH]c(=O)c1C#N	Mtb FBA inh 161.2
CCCCn1c(O)c(/C=N/N2CCOCC2)c(=O)[nH]c1=S	GDH-TPI counter 37
O=C(N/N=C/C(Cl)=C\c1ccccc1)c1ccco1	GDH-TPI counter 33.0
COc1ccc(CNC(=O)C2CCCN2C(=O)Nc2cccc(Cl)c2)cc1 (centres undefined)	none
COCCNC(=O)c1c(N)n(-c2cccc(C)c2)c2nc3ccccc3nc12	Mtb FBA inh 182.6
N=c1c(C(=O)NC2CCCC2)cc2c(=O)n3ccccc3nc2n1CCN1CCOCC1	Mtb FBA inh 176.3
Cc1ccsc1/C=C/c1ccc2cccc(O)c2n1	none (no result: Vc quorum ag)
CC(=O)Nc1cc(-c2cccc(C(=O)NCCN(C)C)c2)cn2c(-c3ccccc3)cnc12	none
Cc1ccc(-c2nnc(N)s2)cc1	none
O=C(N/N=C/C(Cl)=C\c1ccccc1)c1cnccn1	GDH-TPI counter 66
COc1ccc(C2CC(c3cccs3)=NN2S(=O)(=O)c2ccc(C)cc2)cc1 (centres undefined)	none
Nc1nc(NCCCN2CCOCC2)nc(Nc2cccc(F)c2)c1[N+](=O)[O-]	GDH-TPI counter 51
Cn1cccc1/C=N/NC(=O)c1cccnc1	GDH-TPI counter 47.5
Cc1c(CC(=O)N[C@@H](C)C(=O)O)c(=O)oc2cc3c(cc12)CCC(C)(C)O3	Mtb FBA inh active
O=C(NC1CC1)C(=O)c1c(-c2ccccc2)[nH]c2ccccc12	none
COCCn1c(=N)c(C(=O)NCc2ccco2)cc2c(=O)n3cc(C)ccc3nc21	Mtb FBA inh 148.8
O=c1c(-c2ccccc2)nc2ccccc2n1C(c1ccccn1)c1nc2ccccc2[nH]1 (centres undefined)	none (no result: Vc quorum ag, Mtb FBA inh, GDH-TPI counter)
O=C(N/N=C/C(Cl)=C/c1ccccc1)c1cnccn1	GDH-TPI counter 86
COc1ccc(/C(C)=N/NC(=O)c2ccc(N(C)C)cc2)cc1	GDH-TPI counter 35
Cc1cccc(C)c1NC(=O)C(c1cc2ccccc2o1)N1CCN(C)CC1 (centres undefined)	none (no result: Vc quorum ag, Mtb FBA inh, GDH-TPI counter)
CC(Oc1ccc2cc(-c3ccccc3)c(=O)oc2c1)C(=O)NCC1CCC(C(=O)O)CC1 (centres undefined)	Mtb FBA inh active, GDH-TPI counter 36
CC(C)CCNc1nc(N)c([N+](=O)[O-])c(NCCO)n1	GDH-TPI counter 49.7
CC(=O)Oc1cccc(-c2nc3ccccc3c(=O)o2)c1	none
CC(C)OCCCNC(=O)c1c(N)n(Cc2cccs2)c2nc3ccccc3nc12	Mtb FBA inh 34

Compound activity (PubChem)
